Data reported in the supplement of paper PMC13380429.

System: Vero E6 infected with SARS-CoV-2
Assay: inhibition of SARS-CoV-2 cytopathic effect; higher = more antiviral protection, active = above 15
Settings: 48 h

Measured: inhibition of SARS-CoV-2 cytopathic effect

CN(C)C(=O)[C@H](O)[C@H](Cc1ccccc1)NC(=O)c1cc2cc(Cl)ccc2[nH]1
inactive: 1 nM 0.8% | 8.33 nM -0.29% | 100 nM -0.45% | 833.33 nM 1.2% | 10000 nM 4.47%

CN1CCN(C(=O)O[C@H]2c3nccnc3C(=O)N2c2ccc(Cl)cn2)CC1
inactive: 1 nM 0.72% | 8.33 nM 1.71% | 100 nM 2.86% | 833.33 nM 2.34% | 10000 nM 0.85%

CCOC(=O)[C@H](CCc1ccccc1)N[C@@H](C)C(=O)N1[C@H](C(=O)O)C[C@@H]2CCC[C@@H]21 [ramipril]
inactive: 1 nM -0.55% | 8.33 nM -0.01% | 100 nM -0.53% | 833.33 nM 5.34% | 10000 nM -2.38%

CC(=O)N1CCN(c2ccc(OC[C@@H]3CO[C@@](Cn4ccnc4)(c4ccc(Cl)cc4Cl)O3)cc2)CC1 (racemic) [ketoconazole]
inactive: 1 nM -0.87% | 8.33 nM -0.69% | 100 nM -1.88% | 833.33 nM 0.35% | 10000 nM 1.61%

CN(C(=O)CCCOc1ccc2[nH]c(=O)ccc2c1)C1CCCCC1 [cilostamide]
inactive: 1 nM 0.62% | 8.33 nM 1.01% | 100 nM -0.1% | 833.33 nM 0.52% | 10000 nM -0.25%

COC(=O)CCc1ccc(OCC(O)CNC(C)C)cc1 (stereo not given) [esmolol]
inactive: 1 nM 0.17% | 8.33 nM 0.64% | 100 nM -0.39% | 833.33 nM 0.07% | 10000 nM -0.39%

Cc1cc(N2CCOCC2)cc2[nH]c(-c3c(NC[C@@H](O)c4cccc(Cl)c4)cc[nH]c3=O)nc12
inactive: 1 nM -1.74% | 8.33 nM -0.03% | 100 nM -2.39% | 833.33 nM -2.43% | 10000 nM -13.9%

Cc1sc2c(c1C)C(c1ccc(Cl)cc1)=N[C@@H](CC(=O)Nc1ccc(O)cc1)c1nnc(C)n1-2
inactive: 1 nM 1.01% | 8.33 nM 0.43% | 100 nM -1.47% | 833.33 nM -3.68% | 10000 nM -9.86%

NCCC(O)(P(=O)(O)O)P(=O)(O)O [pamidronate]
inactive: 1 nM -0.49% | 8.33 nM 2.17% | 100 nM -0.58% | 833.33 nM -3.14% | 10000 nM -1.25%

COc1ccc(NS(=O)(=O)c2sc3ccc(Cl)cc3c2C)cc1N1CCNCC1
inactive: 1 nM 0.93% | 8.33 nM 3.35% | 100 nM 0.86% | 833.33 nM 3.23% | 10000 nM -3.32%

C[C@H](Oc1ccc(S(C)(=O)=O)cc1C(=O)N1CCN(c2ncc(C(F)(F)F)cc2F)CC1)C(F)(F)F [bitopertin]
inactive: 1 nM 1.07% | 8.33 nM 0.78% | 100 nM 1.93% | 833.33 nM 0.34% | 10000 nM -3.97%

O=C(c1ccc(F)cc1)C1CCN(CCn2c(=S)[nH]c3ccccc3c2=O)CC1 [altanserin]
inactive: 1 nM -0.65% | 8.33 nM 0.82% | 100 nM 0.34% | 833.33 nM 2.37% | 10000 nM 1%

CC(C)C[C@H](NC(=O)N1CCCCCC1)C(=O)N[C@H](Cc1cn(C)c2ccccc12)C(=O)N[C@H](Cc1ccccn1)C(=O)O
inactive: 1 nM -0.85% | 8.33 nM 2.47% | 100 nM 0.97% | 833.33 nM -2.82% | 10000 nM 2.44%

CN1CCC(=C2c3ccccc3Sc3ccccc32)CC1 [pimethixene]
inactive: 1 nM 1.38% | 8.33 nM 0.84% | 100 nM -0.63% | 833.33 nM -0.47% | 10000 nM -3.2%

Clc1cccc(-c2nnnn2Cc2cccnc2)c1Cl
inactive: 1 nM -1.94% | 8.33 nM -0.7% | 100 nM 0.71% | 833.33 nM -2.59% | 10000 nM -3.45%

O=C(CNC(=O)c1ccc(Cl)cc1)NO [benurestat]
inactive: 1 nM -3.63% | 8.33 nM -2.49% | 100 nM -1.54% | 833.33 nM -0.58% | 10000 nM 0.4%

C[N+]1(C)[C@@H]2C[C@@H](OC(=O)[C@H](CO)c3ccccc3)C[C@H]1[C@@H]1O[C@@H]12 [methscopolamine]
inactive: 1 nM -1.29% | 8.33 nM -0.27% | 100 nM 1.56% | 833.33 nM 0.62% | 10000 nM 1.83%
